# In the library only some 10% were active in any assay of this set; here they are far more common.
# ELG1 DNA repair: inhibitors of ELG1-dependent DNA repair in HEK293T cells; HEK293T ELG1-luciferase reporter, luminescence, 16 h; DNA damage induced by 5-fluorouridine; Potency, µM (top dose mostly 46.1 µM), inactives show at the highest dose activity change, negative = inhibition, hits mostly inhibitors; hit rate 2.3% among 330,000; AID 504467; also: % is scaled to controls: 0 for no effect and ±100 for the full control effect; nearly all actives have a fitted effect of over 55% in size
#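 Luminescence from the luciferase reporter, measured 30 min after ONE-Glo reagent at room temperature, was the read-out. Beforehand, 2,000 cells per well were exposed for 16 hr at 37 °C to 5-fluorouridine together with compound or vehicle.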
# SW480 rerep: inducers of DNA re-replication in SW480 colon cancer cells. SW480 DNA re-replication, Hoechst DNA content imaging, 48 h. Potency, µM (titrated, usually from 46.1 µM), for the others: at the top dose re-replication activation, hits mostly activators. hit rate 1.8% among 340,000. AID 624297; also: % of control where 0% means no effect; nearly all actives have a fitted effect of over 55% in size
#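 Treated cells incubate 48 hr (37 C, 5% CO2), are stained 40 min with Hoechst, and nuclear fluorescence is enumerated; a rise in nuclei with high DNA signal marks re-replication.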
# RORg inh: inhibitors of mouse ROR gamma transcriptional activity | AID 2551 | hit rate 5.4% among 310,000 | P51450 | Potency, µM (doses to about 53.6 µM), without a hit: top-dose activity change, negative = inhibition, usual class: inhibitors | Drosophila S2 Gal4-RORgamma UAS-luciferase reporter, 20 h; also: % is scaled to controls: 0 for no effect and ±100 for the full control effect; nearly all actives have a fitted effect of over 60% in size
# Target sequence (P51450 whole entry, looked up, the tested form may be a part): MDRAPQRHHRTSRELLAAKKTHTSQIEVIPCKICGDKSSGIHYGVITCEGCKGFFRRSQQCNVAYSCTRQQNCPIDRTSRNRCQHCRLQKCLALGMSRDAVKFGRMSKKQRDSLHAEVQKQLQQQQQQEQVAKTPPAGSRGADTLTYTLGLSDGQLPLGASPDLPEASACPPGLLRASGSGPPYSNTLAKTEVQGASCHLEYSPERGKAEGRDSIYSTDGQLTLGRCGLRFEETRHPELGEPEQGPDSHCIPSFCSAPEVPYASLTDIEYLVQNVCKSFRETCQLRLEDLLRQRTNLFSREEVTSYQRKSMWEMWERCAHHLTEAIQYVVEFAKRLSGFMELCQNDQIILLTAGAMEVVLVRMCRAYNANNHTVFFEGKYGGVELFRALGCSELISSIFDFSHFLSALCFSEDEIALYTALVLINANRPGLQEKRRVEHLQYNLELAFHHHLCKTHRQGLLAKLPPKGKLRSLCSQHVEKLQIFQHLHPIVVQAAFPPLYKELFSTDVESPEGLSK
#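 ROR gamma transcriptional activity was tracked as Gal4-UAS luciferase output in stably transfected Drosophila Schneider cells, with compound added 1 hr before 700 uM copper sulfate induction and a 20 hr ambient-temperature incubation.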
# MCF10A rerep: DNA re-replication induction in MCF 10a cells; Potency, µM (titrated, usually from 46.1 µM), for inactives: top-dose activity, positive = re-replication, most hits filed as activators; hit rate 2.9% among 350,000; MCF 10A DNA re-replication, Hoechst nuclear intensity, 48 h; also: % of control where 0% means no effect; nearly all actives have a fitted effect of over 50% in size
# VP16 counter: counter-screen for ROR gamma inhibitors: Gal4-VP16 reporter. Drosophila S2 Gal4-VP16 UAS-luciferase, luminescence, 20 h. Potency, µM (top dose mostly 53.6 µM), without a hit: at the highest dose activity, negative = inhibition, hits mostly inhibitors. hit rate 3.5% among 310,000. AID 2546;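 also: Gal4-VP16 expression switched on by copper sulfate through the metallothionein promoter; % is scaled to controls: 0 for no effect and ±100 for the full control effect; nearly all actives have a fitted effect of over 50% in size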
# Starred values were filed as active, the others as inactive; i = inactive; ? = inconclusive; . = not tested or not shown; [ ] = dose if it differs, or a comment. Calls follow the shape of the dose curve; as a rule, active = well fitted curve in the direction sought with a large enough effect; inconclusive = small, poorly fitted or top-dose-only effect, or another doubt; inactive = no such curve, though single readings can be large; an effect the other way counts as inactive or inconclusive. Potency is read from the fitted curve at half-maximal effect.
SMILES,ELG1 DNA repair,SW480 rerep,RORg inh,MCF10A rerep,VP16 counter
NS(=O)(=O)c1ccc(CCNC(=O)c2cnccn2)cc1,20%,20%,12%,0%,-2%
O=C(N/N=C\c1cccnc1)c1ccccc1O,?,14%,-28%,-2%,-6%
Cc1cc(C)c2c(c1)OC(=O)CC2c1ccccc1C (configuration not stated),1%,-5%,-24%[96.6 µM],-1%,-1%[96.6 µM]
COc1ccccc1NC(=O)c1sc2nc(-c3ccco3)ccc2c1N,?,29%,2%,15µM*,12%
CN1CCc2nc(NC(=O)c3cccc(S(=O)(=O)N4CCc5ccccc54)c3)sc2C1,-2%,4%,?,?,-18%
Fc1ccc(NC(=S)NCCN2CCOCC2)cc1,3%,-109%,-13%,-1%,-5%
CC(C)CNC(=S)NC1CC2CCC(C1)N2Cc1ccccc1 (configuration not stated),8%,?,10µM*,27%,?
O=C(NCCCN1CCCC1=O)c1cc(S(=O)(=O)N2CCOCC2)c(Cl)cc1Cl,15%,4.6µM*,.,-1%,.
COc1ccc([C@]2(C(C)C)ON(c3ccccc3C(F)(F)F)C2=O)cc1,-11%,-3%,.,7%,.
Cc1c(Cl)cccc1NC(=S)NCc1ccccc1Cl,-3%,-1%,1.1µM*,?,1.6µM*
N#CN1CCC(NS(=O)(=O)c2ccc(C(F)(F)F)cc2)C1 (configuration not stated),-3%,-10%,.,?,.
CC(=O)n1cc(N(C(=O)CCl)c2ccccc2)c2ccccc21,?,1.6µM*,?,16µM*,?
Cc1cc(C)c2nc(SCC(=O)N3CC(=O)Nc4ccccc43)c(C#N)cc2c1,?,1.3µM*,-8%,0.82µM*,0%
CC[C@H](C)[C@H](NC(=O)[C@H](Cc1cnc[nH]1)NC(=O)[C@@H](NC(=O)[C@H](CCCNC(=N)N)NC(=O)[C@H](CCCCN)NC(=O)[C@H](CCCNC(=N)N)NC(=O)[C@H](CCCCN)NC(=O)[C@@H](N)CC(N)=O)[C@@H](C)CC)C(=O)NCC(=O)N1CCC[C@H]1C(=O)NCC(=O)N[C@@H](CCCNC(=N)N)C(=O)N[C@@H](C)C(=O)N[C@@H](Cc1ccccc1)C(=O)N[C@@H](Cc1ccc(O)cc1)C(=O)N[C@H](C(=O)N[C@H](C(=O)N[C@@H](CCCCN)C(=O)N[C@@H](CC(N)=O)C(=O)N[C@H](C(=O)N[C@H](C(=O)NCC(=O)N[C@H](C(=O)N[C@H](C(=O)N[C@@H](CS)C(=O)O)[C@@H](C)CC)[C@@H](C)O)[C@@H](C)CC)[C@@H](C)CC)[C@@H](C)O)[C@@H](C)O,.,.,3%,.,-7%
CC1(C)C(=O)C=C[C@@]2(C)C1C=C[C@@]1(C)C2CC[C@@]2(C)C(c3ccoc3)OC(=O)C3OC312 (some centres not stated),.,.,7.1µM*,.,6%
COc1ccccc1N1CCN(C(=O)C2CC2)CC1,.,12%,.,?,.
CC(=O)Nc1ccc(-c2csc(NNC(=O)c3ccccc3)n2)cc1,13%,7%,8.9µM*,?,-4%
CCN(C(=S)Nc1ccc(Oc2ccccc2)cc1)c1ccccc1,10%,?,13µM*,?,18µM*
FC(F)(F)c1cc(-c2ccccc2)nc(NCC2CCCO2)n1 (configuration not stated),-17%,0%,20%,22%,-9%
O=[N+]([O-])c1ccc(O)c(-c2cc(C(F)(F)F)nc(-c3ccccc3)n2)c1,?,15%,1.1µM*,?,2.8µM*
O=C(Oc1c(CN2CCOCC2)cc(Cl)c2cccnc12)c1cccs1,?,8.2µM*,1.4µM*,?,1µM*
O=C(NC(=S)NCCC1=CCCCC1)c1cncc(Br)c1,26%,1%,4.5µM*,?,8.9µM*
COc1cc(C2CC(=O)Nc3ccccc3S2)cc(OC)c1OC (configuration not stated),10µM*,5%,1%,?,-2%
CN(CC(=O)Nc1ccc(F)cc1)CC(=O)N1CCCC1,?,-2%,.,-6%,.
Clc1ccc2nc(-c3ccc4c(c3)OCO4)cn2c1,?,23µM*,5µM*,?,8.9µM*
SMILES,ELG1 DNA repair,SW480 rerep,RORg inh,MCF10A rerep,VP16 counter
N#CC1=C(N)NC(SCc2ccc(Cl)cc2)=C(C#N)C12CCCCC2,-6%,7%,?,?,-18%
O=C(/C=C/c1cccs1)c1cc(Cl)ccc1O,0%,i[1.84 µM],-16%,-10%,7%
O=C(COC(=O)CCc1c[nH]c2ccccc12)NCc1ccc2c(c1)OCO2,12%,0%,0%,2%,1%
O=C(Cn1ncc2c1-c1ccccc1OC2)N1CCN(Cc2ccc3c(c2)OCO3)CC1,23µM*,-2%,15%,-5%,2%
COc1ccc(-c2cc(-c3cccs3)c(C#N)c(SCC(=O)NCc3ccco3)n2)cc1,?,2.6µM*,15%,1.5µM*,-9%
CCc1nnc(NC(=O)c2cc(-c3cccnc3)nc3ccccc23)s1,-2%,0%,-21%,?,10%
Cc1cccc(C)c1NC(=O)CN(C)c1ccc(C(F)(F)F)cn1,-2%,12µM*,39%,1%,3%
Cc1nc(NC(=S)NC(=O)COc2ccccc2Cl)ccc1Br,13%,2%,7.1µM*,-2%,7.1µM*
CN(CC(=O)Nc1ccccc1C(F)(F)F)C(=O)c1cccc(-n2cccc2)c1,10%,15%,.,-4%,.
CCOC(=O)N1CCN(C(=O)/C(=C/c2ccc(Cl)cc2)NC(=O)c2ccccc2)CC1,-1%,2%,2%,1%,-4%
N#C/C(=C\Nc1ccc2cn[nH]c2c1)c1nc(-c2ccccc2)cs1,15%,3%,?,16µM*,?
O=C(COc1ccccc1)NNc1nc2c(F)cc(F)cc2s1,7%,-4%,13µM*,-7%,0%
CC(=O)C(C(C)=O)C(NC(=O)c1cccnc1)(C(F)(F)F)C(F)(F)F,10%,?,2%,21µM*,-10%
Cc1ccc(Cn2nnc3c(=O)[nH]c(C4CCN(C(=O)c5cccs5)CC4)nc32)cc1,9.2µM*,2%,26%[0.365 µM],-5%,.
Cc1cc(NC(=O)/C=C/c2ccccc2)c(C(C)C)cc1O,?,12%,13%,-4%,-2%
N#C/C(=C(/O)C(Cl)(Cl)Cl)c1nc2ccccc2[nH]1,-15%,14%,?,3%,?
Cc1ccc(OCC(=O)NNC(=S)NC(=O)C2CCCCC2)c(C)c1,1%,4%,10µM*,-1%,-16%
N/N=C(/Cc1nc2ccccc2[nH]1)c1ccc([N+](=O)[O-])cc1,15%,-3%,14µM*,-2%,?
CN(CC(=O)Nc1ccc(F)cc1)CC(=O)NC1CCCCC1,3%,-4%,.,-4%,.
COc1ccc(C(=O)Nc2ccc3c(c2)OCCO3)cc1,?,7.3µM*,?,?,?
Cc1sc(NC(=O)COc2ccccc2)c(C#N)c1-c1ccccc1,?,-6%,15%,-3%,-3%
S=C1N[C@H]2CCCC[C@@H]2N1,2%,?,-22%,-1%,5%
CC(=O)NS(=O)(=O)c1ccc(NC(=O)c2cc(-c3cccs3)nc3ccccc23)cc1,7%,.,16%,9%,-2%
